# Test results: PMC5540273 (PLoS ONE, 2017)
# Experiments:
# Details in all cases: concentration: 1 μM, replicates: in singlicate; n = 1
# [1] = tested on: BMPR1A
# [2] = tested on: BMPR1B
# [3] = tested on: BMPR2
# [4] = tested on: BMX
# [5] = tested on: BRAF
# [6] = tested on: T1, BRK
# T1 construct: gene PTK6
# [7] = tested on: BRSK1
# [8] = tested on: BRSK2
# [9] = tested on: BTK
# [10] = tested on: BUB1
# [11] = tested on: CAMK1B
# [12] = tested on: CAMK1D
# [13] = tested on: CAMK1G
# [14] = tested on: CAMK1
# [15] = tested on: CAMK2A
# [16] = tested on: CAMK2B
# [17] = tested on: CAMK2D
# [18] = tested on: CAMK2G
# [19] = tested on: CAMK4
# [20] = tested on: CAMKK1
# 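Also: KINOMEscan kinase panel screen.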
structure (smiles),measurement,setting,value
COc1cc2ncn(-c3cc(OCC4CCCO4)c(C(N)=O)s3)c2cc1OC (stereo not shown) [GSK204607],%Inh,[1],0%
same,%Inh,[2],0%
same,%Inh,[3],24%
same,%Inh,[4],19%
same,%Inh,[5],0%
same,%Inh,[6],18%
same,%Inh,[7],15%
same,%Inh,[8],7%
same,%Inh,[9],0%
same,%Inh,[10],32%
same,%Inh,[11],0%
same,%Inh,[12],13%
same,%Inh,[13],0%
same,%Inh,[14],6%
same,%Inh,[15],0%
same,%Inh,[16],0%
same,%Inh,[17],0%
same,%Inh,[18],0%
same,%Inh,[19],0%
same,%Inh,[20],0%
Cc1cccc(-c2nc(C)cc(Nc3ccncc3)n2)n1 [GSK257997],%Inh,[1],14%
same,%Inh,[2],0%
same,%Inh,[3],2%
same,%Inh,[4],27%
same,%Inh,[5],0%
same,%Inh,[6],2%
same,%Inh,[7],0%
same,%Inh,[8],0%
same,%Inh,[9],0%
same,%Inh,[10],9%
same,%Inh,[11],12%
same,%Inh,[12],14%
same,%Inh,[13],99.4%
same,%Inh,[14],10%
same,%Inh,[15],0%
same,%Inh,[16],0%
same,%Inh,[17],94.2%
same,%Inh,[18],12%
same,%Inh,[19],0%
same,%Inh,[20],0%
C[C@@H]1CCCCN1c1cc(-c2ccc3c(N)n[nH]c3c2)nc(N)n1 [GSK2258759],%Inh,[1],0%
same,%Inh,[2],0%
same,%Inh,[3],0%
same,%Inh,[4],12%
same,%Inh,[5],0%
same,%Inh,[6],11%
same,%Inh,[7],0%
same,%Inh,[8],0%
same,%Inh,[9],0%
same,%Inh,[10],0%
same,%Inh,[11],0%
same,%Inh,[12],15%
same,%Inh,[13],0%
same,%Inh,[14],9%
same,%Inh,[15],0%
same,%Inh,[16],0%
same,%Inh,[17],1%
same,%Inh,[18],28%
same,%Inh,[19],0%
same,%Inh,[20],8%
Cc1ccc(NC(=O)Nc2cc(C(C)(C)C)nn2-c2ccccc2)cc1 [GSK1014915],%Inh,[1],0%
same,%Inh,[2],0%
same,%Inh,[3],37%
same,%Inh,[4],14%
same,%Inh,[5],74%
same,%Inh,[6],20%
same,%Inh,[7],100%
same,%Inh,[8],0%
same,%Inh,[9],0%
same,%Inh,[10],21%
same,%Inh,[11],33%
same,%Inh,[12],3%
same,%Inh,[13],0%
same,%Inh,[14],0%
same,%Inh,[15],0%
same,%Inh,[16],0%
same,%Inh,[17],0%
same,%Inh,[18],14%
same,%Inh,[19],0%
same,%Inh,[20],12%
Cn1ccc2ncnc(Oc3cccc(C(=O)Nc4ccccc4)c3)c21,%Inh,[1],5%
same,%Inh,[2],13%
same,%Inh,[3],14%
same,%Inh,[4],0%
same,%Inh,[5],0%
same,%Inh,[6],15%
same,%Inh,[7],0%
same,%Inh,[8],0%
same,%Inh,[9],0%
same,%Inh,[10],8%
same,%Inh,[11],12%
same,%Inh,[12],0%
same,%Inh,[13],17%
same,%Inh,[14],29%
same,%Inh,[15],1%
same,%Inh,[16],0%
same,%Inh,[17],20%
same,%Inh,[18],19%
same,%Inh,[19],0%
same,%Inh,[20],20%
CC(C)(C)c1ccc(C(=O)Nc2cn3cc(-c4cccnc4)ccc3n2)cc1,%Inh,[1],34%
same,%Inh,[2],0%
same,%Inh,[3],1%
same,%Inh,[4],25%
same,%Inh,[5],0%
same,%Inh,[6],0%
same,%Inh,[7],6%
same,%Inh,[8],25%
same,%Inh,[9],0%
same,%Inh,[10],8%
same,%Inh,[11],24%
same,%Inh,[12],38%
same,%Inh,[13],12%
same,%Inh,[14],4%
same,%Inh,[15],6%
same,%Inh,[16],7%
same,%Inh,[17],24%
same,%Inh,[18],10%
same,%Inh,[19],0%
same,%Inh,[20],21%
Cn1cncc1-c1ccc2ncnc(Nc3ccc(OCc4ccccc4)cc3)c2c1 [GW320571],%Inh,[1],17%
same,%Inh,[2],0%
same,%Inh,[3],0%
same,%Inh,[4],28%
same,%Inh,[5],3%
same,%Inh,[6],15%
same,%Inh,[7],0%
same,%Inh,[8],0%
same,%Inh,[9],0%
same,%Inh,[10],26%
same,%Inh,[11],11%
same,%Inh,[12],23%
same,%Inh,[13],16%
same,%Inh,[14],23%
same,%Inh,[15],0%
same,%Inh,[16],0%
same,%Inh,[17],9%
same,%Inh,[18],10%
same,%Inh,[19],23%
same,%Inh,[20],0%
COc1cc2ncnc(Nc3ccc4nc(-c5ccccc5)[nH]c4c3)c2cc1OC.Cl [GW282450],%Inh,[1],0%
same,%Inh,[2],0%
same,%Inh,[3],0%
same,%Inh,[4],10%
same,%Inh,[5],0%
same,%Inh,[6],0%
same,%Inh,[7],0%
same,%Inh,[8],0%
same,%Inh,[9],0%
same,%Inh,[10],6%
same,%Inh,[11],0%
same,%Inh,[12],20%
same,%Inh,[13],0%
same,%Inh,[14],29%
same,%Inh,[15],0%
same,%Inh,[16],0%
same,%Inh,[17],1%
same,%Inh,[18],24%
same,%Inh,[19],0%
same,%Inh,[20],11%
Fc1cccc(COc2nnc(-c3ccc4c(c3)CCO4)o2)c1,%Inh,[1],0%
same,%Inh,[2],6%
same,%Inh,[3],18%
same,%Inh,[4],0%
same,%Inh,[5],0%
same,%Inh,[6],0%
same,%Inh,[7],0%
same,%Inh,[8],6%
same,%Inh,[9],17%
same,%Inh,[10],20%
same,%Inh,[11],0%
same,%Inh,[12],0%
same,%Inh,[13],12%
same,%Inh,[14],18%
same,%Inh,[15],0%
same,%Inh,[16],6%
same,%Inh,[17],0%
same,%Inh,[18],7%
same,%Inh,[19],0%
same,%Inh,[20],8%
CCCc1ccc(S(=O)(=O)NC2CCN(c3ccnc(Nc4ccc(F)cc4)n3)C2)cc1 (stereo not shown) [GSK1379715],%Inh,[1],0%
same,%Inh,[2],0%
same,%Inh,[3],0%
same,%Inh,[4],2%
same,%Inh,[5],0%
same,%Inh,[6],0%
same,%Inh,[7],0%
same,%Inh,[8],0%
same,%Inh,[9],0%
same,%Inh,[10],29%
same,%Inh,[11],6%
same,%Inh,[12],0%
same,%Inh,[13],0%
same,%Inh,[14],0%
same,%Inh,[15],0%
same,%Inh,[16],0%
same,%Inh,[17],0%
same,%Inh,[18],0%
same,%Inh,[19],0%
same,%Inh,[20],12%
Cc1ccc(-c2cc(-c3c[nH]nc3-c3ccccn3)ccn2)cc1 [GW684088],%Inh,[1],0%
same,%Inh,[2],18%
same,%Inh,[3],0%
same,%Inh,[4],36%
same,%Inh,[5],0%
same,%Inh,[6],3%
same,%Inh,[7],0%
same,%Inh,[8],0%
same,%Inh,[9],51%
same,%Inh,[10],40%
same,%Inh,[11],55%
same,%Inh,[12],13%
same,%Inh,[13],14%
same,%Inh,[14],9%
same,%Inh,[15],2%
same,%Inh,[16],0%
same,%Inh,[17],16%
same,%Inh,[18],25%
same,%Inh,[19],0%
same,%Inh,[20],30%
